From PubChem BioAssay (NCATS)
Inconclusive results are not listed. Unmarked numbers belong to inactive results. Calls follow the shape of the dose curve; as a rule, active = well fitted cell-killing curve with a large enough effect; inconclusive = small, poorly fitted or top-dose-only effect, or effect the other way; inactive = flat fitted curve, though single readings scatter.
% is scaled to controls: 0 for no effect and ±100 for the full control effect.

What follows are molecules tested on Hek293T (assay: Primary qHTS to identify gynecologic anti-cancer compounds using libraries of approved drugs and bioactive compounds (AID 1345084; also: nearly all actives have a fitted effect of over 55% in size)). Conditions: Gynecologic cancer cell panel viability, ATPlite luminescence, 48 h, control line for the selectivity index; series mostly up to 57.5 µM; activity change, negative = cytotoxicity: at the top concentration.
Summary of the method: (§1)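 Five-concentration response, 48 h; readout is ATP-driven luciferase luminescence.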
For `Cc1c(C2=CCN(C(=O)N(C)C(C)C)CC2)nnn1-c1cccnc1F`, the “activity change, negative = cytotoxicity” value was 0.657%.
With `CC1=C(c2ccc(NC(=O)c3c(F)cccc3F)cc2)CN(c2nccs2)CC1` the “activity change, negative = cytotoxicity” value was -0.85%.
With `CS(=O)(=O)Nc1ccc2oc3c(OC(F)F)ccc(C(=O)Nc4c(Cl)cncc4Cl)c3c2c1` the “activity change, negative = cytotoxicity” value was 2.07%.
For `Clc1ncoc1-c1c[nH]c2ccccc12`, the “activity change, negative = cytotoxicity” value was -1.97%.
In the case of `CCn1c(=O)c(-c2ccc(Cl)cc2Cl)cc2cnc(Nc3ccc(N4CCNCC4)c(F)c3)nc21`, the “activity change, negative = cytotoxicity” value is reported as 1.05%.
For `C=C1C(=O)O[C@@H]2/C=C(\C)CC/C=C(\C)CC[C@@H]12`, the “activity change, negative = cytotoxicity” value was -20.1%.
`O=C(NCCCNc1nc(Nc2cccc(CN3CCOCC3)c2)ncc1C1CC1)C1CCC1` was tested, and the “activity change, negative = cytotoxicity” value was -1.67%.

These molecules were tested on JEG-3 in the same assay as above. Conditions: Gynecologic cancer cell panel viability, ATPlite luminescence, 48 h; series mostly up to 57.5 µM; activity change, negative = cytotoxicity: at the top concentration.
Summary of the method: as §1
For `O=C(Nc1ccn(Cc2ccc(O)cc2C(F)(F)F)n1)c1c(F)cccc1F`, the “activity change, negative = cytotoxicity” value was -13%.
`CN(C)C(=O)Nc1cccc(-c2ccc(N(C)C)cc2)c1` was tested, and the “activity change, negative = cytotoxicity” value was -1.11%.
`C[C@@H]1CCCN1CCc1cc2cc(-c3ccc(C#N)cc3)ccc2o1` was tested, and the “activity change, negative = cytotoxicity” value was -15.5%.
In the case of `Cc1cc(C(=O)Nc2cc(Nc3ccc4c(/C=C/c5ccccn5)n[nH]c4c3)ccc2F)n(C)n1`, the “activity change, negative = cytotoxicity” value is reported as -0.412%.
`COc1nc2ccc(Br)cc2cc1[C@@H](c1ccccc1)[C@@](O)(CCN(C)C)c1cccc2ccccc12` was tested, and the “activity change, negative = cytotoxicity” value was 7.54%.
`Cn1ncc(Cl)c1-c1cc(C(=O)N[C@H](CN)Cc2ccc(F)c(F)c2)oc1Cl` was tested, and the “activity change, negative = cytotoxicity” value was -16.6%.
With `C=C1CC[C@@H](O)[C@]2(C)C[C@H]3OC(=O)C(=C)[C@H]3CC12` (stereo partly specified) the “activity change, negative = cytotoxicity” value was -4.61%.
With `COc1ccc(N2CCN(C(=O)c3cc4c(s3)-c3ccccc3S(=O)(=O)C4)CC2)cc1` the “activity change, negative = cytotoxicity” value was 4.23%.
In the case of `CCOc1cc(C(C)(C)C)ccc1C1=N[C@@](C)(c2ccc(Cl)cc2)[C@@](C)(c2ccc(Cl)cc2)N1C(=O)N1CCN(CC(=O)N2CCOCC2)CC1`, the “activity change, negative = cytotoxicity” value is reported as -25.4% [at 38.5 µM].
